Source: the supplement of paper PMC11150407
Where a name gives a salt, the structure may show the parent alone. About 180 (8.6%) of roughly 2,100 compounds showed an effect of 50% or more. This is one part of a sample in which strong results are shown more often than they occur.

system: MOLM1 and UCSD/AML1 (averaged); assay: cell viability relative to DMSO control (POC); higher = less growth inhibition; conditions: 1 µM; 72 h
Description: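 Primary viability screen in the 3q26 EVI1-high AML cell lines MOLM1 and UCSD/AML1 (1.5e3 cells/well, 384-well), compounds at 1 uM for 72 h. ATP CellTiter-Glo read-out given as percent of viable cells over DMSO control (POC), averaged over duplicates. DMSO was the negative control and 5 uM etoposide the positive control. This mapping covers the MicroSource Spectrum and Selleck anticancer libraries (drug names).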

SMILES	cell viability [%]
CC(=O)Nc1cccc(-n2c(=O)n(C3CC3)c(=O)c3c(Nc4ccc(I)cc4F)n(C)c(=O)c(C)c32)c1	27.3
CC(=O)Oc1cc(C)c2c(c1C(OC(C)=O)OC(C)=O)Oc1c(c(C)c(OC(C)=O)c3c1C(OC(C)=O)OC3=O)OC2=O (stereo unspecified)	97.6
CC(=O)O[C@H]1C[C@@H](OC(C)=O)C(C)(C)C2CC(=O)[C@]3(C)C(CC[C@@]4(C)[C@H](c5ccoc5)OC(=O)[C@H]5O[C@]543)[C@]21C (stereo partly specified)	97.1
CC(=O)Oc1cc(OC(C)=O)c2c(c1)O[C@H](c1ccc(OC(C)=O)c(OC(C)=O)c1)[C@@H](OC(C)=O)C2	96.7
COc1ccc(-c2cc(=O)c3c(O)cc(O)cc3o2)cc1O	83
COc1cc(N2CCC(N3CCN(C)CC3)CC2)ccc1Nc1ncc(Cl)c(Nc2ccccc2S(=O)(=O)C(C)C)n1	30.7
C=CC(=O)Nc1cccc(Oc2nc(Nc3ccc(N4CCN(C)CC4)cc3OC)ncc2Cl)c1	86.3
COc1ccc(-c2oc3c(CC=C(C)C)c(O[C@@H]4O[C@H](CO)[C@@H](O)[C@H](O)[C@H]4O)cc(O)c3c(=O)c2O[C@@H]2O[C@@H](C)[C@H](O)[C@@H](O)[C@H]2O)cc1	83
CC(=O)O[C@H]1CC[C@@]2(C)[C@@H](CC[C@@H]3[C@@H]2CC(=O)[C@]2(C)[C@@H]4[C@H](C[C@@H]32)O[C@]2(CC[C@@H](C)CO2)[C@H]4C)C1	88.1
CC[C@@H]1C(=O)N(C)c2cnc(Nc3ccc(C(=O)NC4CCN(C)CC4)cc3OC)nc2N1C1CCCC1	13.2
COc1cc(OC2CCN(C)CC2)ccc1Nc1ncc2c(n1)n(C1CCCC1)c(=O)n2C	70.8
CC[C@@H]1C(=O)N(C)c2cnc(Nc3ccc(C(=O)N[C@H]4CC[C@H](N5CCN(CC6CC6)CC5)CC4)cc3OC)nc2N1C(C)C [BI6727 (Volasertib)]	14.5
CCOC(=O)CCCCCCCCCCCCC1C=CCC1 (stereo unspecified)	103
CN1CCN(C(c2ccccc2)c2ccccc2)CC1	102
COC(=O)C1=CO[C@@H](O[C@@H]2O[C@H](CO)[C@@H](O)[C@H](O)[C@H]2O)[C@@H]2[C@@H](C)[C@@H](O)C[C@H]12	94.9
CC1(C)CCC[C@]2(C)[C@@H]3[C@H]1[C@@H](O)[C@@]2(C)C[C@H]3O	92
CC(C)C[C@H](N)C(=O)N[C@@H](C)C(=O)O	98.2
CC(=O)OC(C)(C)[C@@H]1Cc2cc3ccc(=O)oc3cc2O1	100
CCNC(=O)c1noc(-c2cc(C(C)C)c(O)cc2O)c1-c1ccc(CN2CCOCC2)cc1 [Luminespib (AUY-922, NVP-AUY922)]	2.13
O=C(O)[C@H](O)[C@@](O)(Cc1ccc(O)cc1)C(=O)O	92.1
C/C=C(\C)C(=O)O[C@@H]1c2c(ccc3ccc(=O)oc23)OC(C)(C)[C@@H]1OC(C)=O	101

SMILES	cell viability [%]
c1ccc2c(CCNc3ccc(Nc4ccncc4)cc3)c[nH]c2c1	43.4
N[C@@H](Cc1c[nH]c2ccccc12)C(=O)O	89.5
OCc1c[nH]c2ccccc12	87.2
Cc1cc(O)c(C=O)c(O)c1C(=O)O	121
CC(=O)Oc1ccc2c(c1C(C)C)CCC1C(C)(C)CCC[C@]21C (stereo partly specified)	91.9
CC1(C)CC23C(=O)CCC(O)C2(C)CCC13 (stereo unspecified)	96.7
CN1CCC(c2c(O)cc(O)c3c(=O)cc(-c4ccccc4Cl)oc23)C(O)C1 (stereo unspecified) [Flavopiridol (Alvocidib) HCl]	1.36
CC(C)CCC[C@@H](C)[C@H]1CC[C@H]2[C@@H]3C(=O)C=C4C[C@@H](O)CC[C@]4(C)[C@H]3CC[C@]12C	95.7
CCN(CC)CCNC(=O)COc1ccc(OC)cc1	97.5
CCN(CC)CCCCNc1ncc2cc(-c3cc(OC)cc(OC)c3)c(NC(=O)NC(C)(C)C)nc2n1	36.8
Nc1nc(Nc2ccc(S(N)(=O)=O)cc2)nn1C(=O)c1c(F)cccc1F	53.8
Cn1c(=O)c(F)c(Nc2ccc(I)cc2F)c2c(=O)n(C[C@@H](O)CO)cnc21	24.8
Cn1c(=O)c2c(ncn2CC(O)CO)n(C)c1=O (stereo unspecified)	103
CC(O)Cn1cnc2c1c(=O)n(C)c(=O)n2C (stereo unspecified)	94.4
CC(C)c1cccc(=O)c(O)c1	93.6
COc1cc2ccc(=O)oc2c(O)c1O	88.3
CC1(O)CC2C(CC1O)C2(C)C (stereo unspecified)	87.5
COc1cc(-c2coc3cc(OCc4ccccc4)c(OC)c(O)c3c2=O)cc(O)c1OC	95.2
NC(Cn1ccc(=O)c(O)c1)C(=O)O (stereo unspecified)	92.7
CC(=O)O[C@@H]1C[C@H]2C(C)(C)[C@@H](O)CC[C@]2(C)[C@H]2CC[C@@]3(C)[C@H](c4ccoc4)OC(=O)[C@H]4O[C@]43[C@@]21C [beta-DIHYDROGEDUNOL]	90.3
CC(=O)N[C@@H](Cc1c[nH]c2ccccc12)C(=O)O	106

SMILES	cell viability [%]
CC(=O)N[C@@H](Cc1c[nH]c2ccccc12)C(N)=O	101
CC(C)C[C@@H](NC(=O)[C@H](C)NC(=O)CNC(=O)[C@@H](NC=O)C(C)C)C(=O)N[C@@H](C)C(=O)N[C@@H](C(=O)N[C@H](C(=O)N[C@H](C(=O)N[C@@H](Cc1c[nH]c2ccccc12)C(=O)N[C@H](CC(C)C)C(=O)N[C@@H](Cc1c[nH]c2ccccc12)C(=O)N[C@H](CC(C)C)C(=O)N[C@@H](Cc1c[nH]c2ccccc12)C(=O)N[C@H](CC(C)C)C(=O)N[C@@H](Cc1c[nH]c2ccccc12)C(=O)NCCO)C(C)C)C(C)C)C(C)C	5.86
CC1(C)CC2C1CCC1(C)OC1CCC2(C)O (stereo unspecified)	95.8
Cc1cc(O)c(C)c(O)c1C(=O)O	97.3
O=C(NC1CCNCC1)c1n[nH]cc1NC(=O)c1c(Cl)cccc1Cl	13.3
NC1=NCCN1CC(=O)O	95.6
CC(C)(C)Cn1c(N)nc2ccc(-c3[nH]c(C(C)(C)C)nc3-c3ccc(F)cc3)nc21	91
C[C@@H](Oc1cc(-c2cnn(C3CCNCC3)c2)cnc1N)c1c(Cl)ccc(F)c1Cl	21.4
NC(=O)Nc1sc(-c2ccc(F)cc2)cc1C(N)=O	42.3
OC[C@H]1O[C@@H](O[C@H]2[C@H](O)[C@@H](O)[C@@H](O)O[C@@H]2CO)[C@H](O)[C@@H](O)[C@@H]1O	105
CCC(=O)OC1[C@@H]2CC3=C4CC(=O)O[C@@H](c5ccoc5)[C@]4(C)CCC3[C@@](C)(C2=O)[C@@H](CC(=O)OC)C1(C)C (stereo partly specified)	88.5
COc1ccc(-c2coc3c(OC)c(OC)cc(O)c3c2=O)cc1	101
C#CCCCCCCCCCCCC(O)CC(O)COC(C)=O (stereo unspecified)	88.5
C[C@]12CC[C@@H]3c4ccc(O)cc4CC[C@H]3[C@@H]1CC[C@@H]2O	91.5
COc1ccc2c(c1)CC[C@@H]1[C@@H]2CC[C@]2(C)[C@@H](O)CC[C@@H]12	96.8
C[C@]12CC[C@@H]3c4ccc(O)cc4CC[C@H]3[C@@H]1CC[C@@H]2O [Estradiol]	96.7
COc1cc2c(cc1O)CC[C@@H]1[C@@H]2CC[C@]2(C)[C@@H](O)CC[C@@H]12 [2-Methoxyestradiol]	13.7
CC[C@H](/C=C/[C@@H](C)[C@H]1CC[C@H]2[C@@H]3CCC4=CC(=O)CC[C@]4(C)[C@H]3CC[C@]12C)C(C)C	108
CC(=O)CCCCn1c(=O)c2c(ncn2C)n(C)c1=O	104
COc1c(O)cc2oc3cc(O)c(CC=C(C)C)c(O)c3c(=O)c2c1CC=C(C)C [alpha-MANGOSTIN]	95.2
COc1cc(C(C)=O)cc(OC)c1O	105

SMILES	cell viability [%]
COC(=O)C[C@H]1C(C)(C)C(=O)[C@@H]2CC3C4=CC(=O)O[C@@H](c5ccoc5)[C@]4(C)CC[C@@H]3[C@@]1(C)C2=O (stereo partly specified)	98.6
O=C(c1ccc(OCCN2CCCCC2)cc1)c1c(-c2ccc(O)cc2)sc2cc(O)ccc12 [Evista (Raloxifene Hydrochloride)]	95.1
O=C(Cc1ccc(-c2ccc(OCCN3CCOCC3)cc2)cn1)NCc1ccccc1	8.82
CCCCOc1ccc(OCCCN2CCOCC2)cc1	97.5
O=C(c1ccc(OCCN2CCCCC2)cc1)c1c(-c2ccc(O)cc2)sc2cc(O)ccc12	83.3
COC(=O)C(Cc1ccccc1)NC(=O)/C(=C1/OC(=O)C(c2ccccc2)=C1O)c1ccccc1 (stereo unspecified)	105
CC1(C)CC[C@]2(C(=O)O)CC[C@]3(C)C(=CCC4[C@@]5(C)CC[C@@H](O)C(C)(C)C5CC[C@]43C)C2C1 (stereo partly specified)	102
COc1ccc(-c2coc3cc(O)ccc3c2=O)c(O)c1O	99.7
CC(=O)O[C@H]1CC[C@]2(C)[C@H]3CC[C@@]4(C)[C@H](c5ccoc5)OC(=O)[C@H]5O[C@]54[C@]3(C)[C@H](OC(C)=O)C[C@H]2C1(C)C [3beta-ACETOXYDEOXODIHYDROGEDUNIN]	91.2
COc1ccc2oc(-c3ccccc3)c(OC)c(=O)c2c1	98.7
COc1ccc(-c2cc(=O)c3c(OC)c(OC)c(OC)cc3o2)cc1OC	105
COc1ccc([C@@H]2CC(=O)c3c(O)cc(O[C@@H]4O[C@H](CO[C@@H]5O[C@@H](C)[C@H](O)[C@@H](O)[C@H]5O)[C@@H](O)[C@H](O)[C@H]4O)cc3O2)cc1O	92.8
c1ccc(-c2nn3c(c2-c2ccnc4cc(OCCN5CCOCC5)ccc24)CCC3)nc1	94.6
CC12CCC3C(CC3(C)C)C(C)(CCC1=O)O2 (stereo unspecified)	103
C=CCSCC(N)C(=O)O (stereo unspecified)	121
CCCCc1nc2cc(/C=C/C(=O)NO)ccc2n1CCN(CC)CC [SB939 (Pracinostat)]	1.57
CC1=CC(=O)CC(C)(C)C1(O)/C=C/C(C)=C\C(=O)O (mixture of isomers) [ABSCISIC ACID (cis,trans; +/-)]	102
O=Cc1ccccc1O[C@@H]1O[C@H](CO)[C@@H](O)[C@H](O)[C@H]1O	102
